# Compounds without any hit were thinned out: in the full panel of roughly 79,000, 15% have a hit. Unmarked numbers belong to inactive results. The source made the active and inactive calls. Rule as the data show it: active = growth inhibition above about 70%; inactive = the rest.
# How the values were obtained:
# [1] = NCI Yeast Anticancer Drug Screen. Data for the wt1 strain (AID 149);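 also: 0% = growth of vehicle-treated wt1 cultures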; conditions: S. cerevisiae wt1 strain (SPY 50644) growth inhibition, stronger effect = higher value
# Procedure, shortened: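 Compounds are added to wt1 yeast cultures. Growth is then measured. Inhibition is expressed relative to vehicle-treated controls.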
# [2] = NCI Yeast Anticancer Drug Screen. Data for the rad50EPP+ strain (AID 151);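 also: 0% = growth of vehicle-treated control cultures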; conditions: S. cerevisiae rad50 mutant strain, stronger effect = higher value
# Procedure, shortened: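 Yeast strain carrying rad50 alteration (rad50EPP+) exposed to compounds; growth inhibition measured relative to vehicle-treated controls.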
# [3] = NCI Yeast Anticancer Drug Screen. Data for the mgt1 strain (AID 153); conditions: S. cerevisiae mgt1 mutant growth inhibition, stronger effect = higher value
# Procedure, shortened: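 Yeast mgt1 strain (DNA repair/cell-cycle alteration panel) exposed to compounds; growth inhibition measured relative to vehicle-treated controls.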
# [4] = NCI Yeast Anticancer Drug Screen. Data for the rad50 strain (AID 155);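 also: 0% = growth of vehicle-only cultures of the same strain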; conditions: S. cerevisiae rad50 strain growth inhibition, stronger effect = higher value
# Procedure, shortened: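 Inhibition values express reduced yeast growth in compound-treated cultures relative to vehicle-treated controls.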
# [5] = NCI Yeast Anticancer Drug Screen. Data for the mec2-1 strain (AID 157); conditions: S. cerevisiae mec2-1 strain, stronger effect = higher value
# Procedure, shortened: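 mec2-1 yeast strain, carrying an alteration in DNA damage repair or cell cycle control, was exposed to compounds; growth inhibition was measured relative to vehicle-treated controls.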
# [6] = NCI Yeast Anticancer Drug Screen. Data for the rad14 strain (AID 159);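 also: 0% = growth of vehicle-treated control cultures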; conditions: S. cerevisiae rad14 strain growth inhibition, stronger effect = higher value
# Procedure, shortened: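 A mutant yeast strain defective in DNA damage repair is treated with compound; inhibition of its growth is scored against untreated, vehicle-exposed cultures.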
# [7] = NCI Yeast Anticancer Drug Screen. Data for the sgs1 mgt1 strain (AID 161);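 also: 0% = growth of cultures given vehicle only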; conditions: S. cerevisiae sgs1 mgt1 strain, stronger effect = higher value
# Procedure, shortened: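 Growth of a repair-deficient yeast mutant was monitored after compound treatment and expressed as inhibition relative to vehicle-treated cultures.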
# [8] = NCI Yeast Anticancer Drug Screen. Data for the CLN2oe strain (AID 163);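 also: 0% = growth of vehicle-only control cultures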; conditions: S. cerevisiae CLN2oe strain, stronger effect = higher value
# Procedure, shortened: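 Yeast cells carrying a defined cell-cycle control alteration were exposed to test compounds. Growth inhibition was scored against vehicle-treated control cultures.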
# [9] = NCI Yeast Anticancer Drug Screen. Data for the cln2 rad14 strain (AID 165);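 also: 0% = growth equal to vehicle treated cultures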; conditions: S. cerevisiae cln2 rad14 strain, stronger effect = higher value
# Procedure, shortened: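 Yeast carrying cln2 and rad14 alterations (cell cycle control and DNA damage repair) were exposed to compounds. Growth inhibition was measured against vehicle-treated controls.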
# [10] = NCI Yeast Anticancer Drug Screen. Data for the bub3 strain (AID 167); conditions: S. cerevisiae bub3 mutant strain, stronger effect = higher value
# Procedure, shortened: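 Steps: expose the mutant yeast strain to compound; grow alongside vehicle-treated cultures; measure growth; express inhibition against the vehicle cultures.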
# [11] = NCI Yeast Anticancer Drug Screen. Data for the mlh1 strain (AID 171);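 also: 0% = growth of vehicle-treated control cultures of the same strain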; conditions: S. cerevisiae mlh1 strain growth inhibition, stronger effect = higher value
# Procedure, shortened: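 Yeast carrying a defined genetic alteration in DNA damage repair or cell cycle control were exposed to test compounds. Growth inhibition was measured relative to vehicle-treated controls.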
# [12] = NCI Yeast Anticancer Drug Screen. Data for the sgs1 strain (AID 173);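 also: 0% = growth of vehicle-only control cultures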; conditions: S. cerevisiae sgs1 mutant, stronger effect = higher value
# Procedure, shortened: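 Yeast mutant strains carrying defined defects in DNA damage repair or cell cycle control were exposed to test compounds. Growth inhibition was scored against vehicle-treated controls.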
# [13] = NCI Yeast Anticancer Drug Screen. Data for the mlh1 rad18 strain (AID 175); conditions: S. cerevisiae mlh1 rad18 strain growth inhibition, stronger effect = higher value
# Procedure, shortened: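 Growth inhibition of the yeast strain was measured after compound exposure and expressed relative to vehicle-treated controls. The strain carries defined defects in DNA damage repair.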
# [14] = NCI Yeast Anticancer Drug Screen. Data for the rad18 strain (AID 177); conditions: S. cerevisiae rad18 mutant growth inhibition, stronger effect = higher value
# Procedure, shortened: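 Yeast carrying a defined DNA damage repair alteration were exposed to compounds. Growth inhibition was expressed relative to vehicle-treated controls.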
# [15] = at 5.0 µM (retest, dose inferred, filed as 0.5)
# [16] = at 50.0 µM (retest, dose inferred, filed as 5.0)
compound,measurement,setting,value
NCC(O)CSCc1ccc(Cl)cc1 (stereo not drawn),growth inhibition,[1]; at 1.2 µM,-3%
same,growth inhibition,[1]; at 3.7 µM,-5%
same,growth inhibition,[1]; at 11.0 µM,-3%
same,growth inhibition,[1]; at 33.0 µM,-3%
same,growth inhibition,[1]; at 100.0 µM,0%
same,growth inhibition,[2]; at 1.2 µM,-3%
same,growth inhibition,[2]; at 3.7 µM,-4%
same,growth inhibition,[2]; at 11.0 µM,1%
same,growth inhibition,[2]; at 33.0 µM,-5%
same,growth inhibition,[2]; at 100.0 µM,-2%
same,growth inhibition,[3]; at 1.2 µM,-4%
same,growth inhibition,[3]; at 3.7 µM,-2%
same,growth inhibition,[3]; at 11.0 µM,-2%
same,growth inhibition,[3]; at 33.0 µM,0%
same,growth inhibition,[3]; at 100.0 µM,7%
same,growth inhibition,[4]; at 1.2 µM,-2%
same,growth inhibition,[4]; at 3.7 µM,2%
same,growth inhibition,[4]; [15],5%
same,growth inhibition,[4]; at 11.0 µM,2%
same,growth inhibition,[4]; at 33.0 µM,7%
same,growth inhibition,[4]; [16],5%
same,growth inhibition,[4]; at 50.0 µM,0.9%
same,growth inhibition,[4]; at 100.0 µM,17%
same,growth inhibition,[5]; at 1.2 µM,-3%
same,growth inhibition,[5]; at 3.7 µM,-2%
same,growth inhibition,[5]; [15],-14%
same,growth inhibition,[5]; at 11.0 µM,-2%
same,growth inhibition,[5]; at 33.0 µM,-2%
same,growth inhibition,[5]; [16],5%
same,growth inhibition,[5]; at 50.0 µM,25.1%
same,growth inhibition,[5]; at 100.0 µM,3%
same,growth inhibition,[6]; at 1.2 µM,-2%
same,growth inhibition,[6]; at 3.7 µM,-2%
same,growth inhibition,[6]; at 11.0 µM,3%
same,growth inhibition,[6]; at 33.0 µM,7%
same,growth inhibition,[6]; at 100.0 µM,34%
same,growth inhibition,[7]; [15],-7%
same,growth inhibition,[7]; [16],25%
same,growth inhibition,[7]; at 50.0 µM,31%
same,growth inhibition,[8]; at 1.2 µM,-2%
same,growth inhibition,[8]; at 3.7 µM,0%
same,growth inhibition,[8]; at 11.0 µM,-2%
same,growth inhibition,[8]; at 33.0 µM,0%
same,growth inhibition,[8]; at 100.0 µM,28%
same,growth inhibition,[9]; [15],-7%
same,growth inhibition,[9]; [16],10%
same,growth inhibition,[9]; at 50.0 µM,86.5% (active)
same,growth inhibition,[10]; at 1.2 µM,-2%
same,growth inhibition,[10]; at 3.7 µM,-2%
same,growth inhibition,[10]; [15],-13%
same,growth inhibition,[10]; at 11.0 µM,1%
same,growth inhibition,[10]; at 33.0 µM,20%
same,growth inhibition,[10]; [16],64%
same,growth inhibition,[10]; at 50.0 µM,74.1% (active)
same,growth inhibition,[10]; at 100.0 µM,42%
same,growth inhibition,[11]; at 1.2 µM,-5%
same,growth inhibition,[11]; at 3.7 µM,-4%
same,growth inhibition,[11]; at 11.0 µM,-4%
same,growth inhibition,[11]; at 33.0 µM,-1%
same,growth inhibition,[11]; at 100.0 µM,22%
same,growth inhibition,[12]; at 1.2 µM,-9%
same,growth inhibition,[12]; at 3.7 µM,12%
same,growth inhibition,[12]; at 11.0 µM,-16%
same,growth inhibition,[12]; at 33.0 µM,7%
same,growth inhibition,[12]; at 100.0 µM,42%
same,growth inhibition,[13]; [15],-5%
same,growth inhibition,[13]; [16],18%
same,growth inhibition,[13]; at 50.0 µM,82.8% (active)
same,growth inhibition,[14]; at 1.2 µM,-5%
same,growth inhibition,[14]; at 3.7 µM,-1%
same,growth inhibition,[14]; at 11.0 µM,0%
same,growth inhibition,[14]; at 33.0 µM,-2%
same,growth inhibition,[14]; at 100.0 µM,11%
CCCCCCCCCC/C=C\CC(=O)O,growth inhibition,[1]; at 1.2 µM,-1%
same,growth inhibition,[1]; at 3.7 µM,-2%
same,growth inhibition,[1]; at 11.0 µM,-3%
same,growth inhibition,[1]; at 33.0 µM,2%
same,growth inhibition,[1]; at 100.0 µM,97% (active)
same,growth inhibition,[2]; at 1.2 µM,-4%
same,growth inhibition,[2]; at 3.7 µM,3%
same,growth inhibition,[2]; at 11.0 µM,11%
same,growth inhibition,[2]; at 33.0 µM,22%
same,growth inhibition,[2]; at 100.0 µM,47%
same,growth inhibition,[3]; at 1.2 µM,-3%
same,growth inhibition,[3]; at 3.7 µM,-2%
same,growth inhibition,[3]; at 11.0 µM,-2%
same,growth inhibition,[3]; at 33.0 µM,28%
same,growth inhibition,[3]; at 100.0 µM,99% (active)
same,growth inhibition,[4]; at 1.2 µM,0%
same,growth inhibition,[4]; at 3.7 µM,-1%
same,growth inhibition,[4]; [15],-1%
same,growth inhibition,[4]; at 11.0 µM,17%
same,growth inhibition,[4]; at 33.0 µM,18%
same,growth inhibition,[4]; [16],81% (active)
same,growth inhibition,[4]; at 50.0 µM,-10.8%
same,growth inhibition,[4]; at 100.0 µM,99% (active)
same,growth inhibition,[5]; at 1.2 µM,-3%
same,growth inhibition,[5]; at 3.7 µM,0%
same,growth inhibition,[5]; [15],5%
same,growth inhibition,[5]; at 11.0 µM,1%
same,growth inhibition,[5]; at 33.0 µM,8%
same,growth inhibition,[5]; [16],74% (active)
same,growth inhibition,[5]; at 50.0 µM,-0.8%
